Drawing on PubChem BioAssay AID504332 (National Center for Advancing Translational Sciences (NCATS), 2011), this text covers Potency and activity, negative = inhibition for 27 compounds.

Values joined by “and” are separate entries in the source; they are usually repeats but may differ in a detail not shown here. Equal values may be shown once. Among all 350,000 compounds or so, about 31,000 (8.9%) were called active. Inconclusive results (about 15%) are left out. The list comes from a sample in which actives are over-represented; it also holds similar structures and randomly drawn compounds. Entries that show only a call come without a potency. Some structures have more than one record in an assay (separate samples or runs), and their calls can disagree. Unmarked numbers belong to inactive results. Calls come from the whole dose curve; as a rule, active = well fitted inhibition curve with a large enough effect; inconclusive = small, poorly fitted or top-dose-only effect; inactive = no such curve, though single readings can be large or run the other way.
Potency is the fitted concentration of half-maximal effect.

Sequence of Histone-lysine N-methyltransferase EHMT2 (Homo sapiens) (Q96KQ7 913-1193 limits assumed): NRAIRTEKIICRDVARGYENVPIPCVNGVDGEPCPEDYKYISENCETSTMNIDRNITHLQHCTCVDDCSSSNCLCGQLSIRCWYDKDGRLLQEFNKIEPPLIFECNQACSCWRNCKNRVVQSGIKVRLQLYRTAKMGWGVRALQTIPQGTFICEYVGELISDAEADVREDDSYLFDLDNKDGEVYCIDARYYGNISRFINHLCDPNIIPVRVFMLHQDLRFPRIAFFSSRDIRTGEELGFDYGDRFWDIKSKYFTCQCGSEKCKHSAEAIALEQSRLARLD

The test concerns the target Histone-lysine N-methyltransferase EHMT2 (Homo sapiens) (UniProt Q96KQ7). As to the kind of experiment: qHTS Assay for Inhibitors of Histone Lysine Methyltransferase G9a. Note: nearly all actives have a fitted effect of over 75% in size. The conditions noted are these: G9a H3K9 monomethylation, AlphaScreen, 2 h; series mostly up to 59 µM. Put shortly: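 Using a bead-based AlphaScreen, monomethylated H3K9 product from 2 h room-temperature reactions (G9a 20 nM, peptide 500 nM, SAM 20 uM) was detected with 0.5 ug/mL rabbit anti-H3K9me1 antibody.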
As to `Cc1nn(-c2nc(-c3ccccc3)cc(C(F)(F)F)n2)c(C)c1Cl`, the Potency result is “inactive”.

Consider `CC(=O)c1ccc(NC(=O)Nc2ccc([N+](=O)[O-])cc2C)cc1`, for which the Potency result is “inactive”.

In the case of `COC(=O)[C@H](Cc1ccccc1)NC(=O)[C@@H]1C[C@H]1[C@@H](NC(=O)OCc1ccccc1)c1ccccc1`, the activity, negative = inhibition was 4.81% [at 102 µM].

Consider `Cn1c(SCC(=O)N2CCOCC2)nnc1-c1ccc2ncccc2c1`, for which the Potency result is “inactive”.

For `COc1ccc(C(=O)CSc2c(C(C)C)cnc3c2c(=O)n(C)c(=O)n3C)cc1`, the Potency result was “inactive”.

For `CCCC(=O)N1CCN(c2nc3c(OC)ccc(C)c3s2)CC1`, the Potency entry is “inactive”.

Take `O=C(NCc1ccccc1Cl)C1CCC(CNc2c(N3CCCCC3)c(=O)c2=O)CC1` (stereo not drawn): the Potency result is “inactive”.

In the case of `CSC1=N/C(=C\C=C\c2cccs2)C(=O)S1`, the Potency is 7.94 µM (active).

`CCN(CC)CCCC(C)Nc1ccnc2cc(Cl)ccc12` (stereo not drawn): the Potency was 25.1 µM (active); the activity, negative = inhibition was -36.5% [at 2.33 µM] and 28.9% [at 12.7 µM].

In the case of `COc1ccc2oc(C(=O)OCC(=O)N(CC(C)C)c3c(N)n(Cc4ccccc4)c(=O)[nH]c3=O)c(C)c2c1`, the Potency is 39.8 µM (active).

With `Cc1ccc(C(=O)N2CCc3cc(CNC(=O)c4ccc(Br)cc4)ccc32)cc1`, the Potency result was “inactive”.

Take `Cc1ccc2c(c1)N(CC(=O)NCC1CCCO1)C(=O)CO2` (stereo not drawn): the Potency result is “inactive”.

With `COc1ccc(NC(=S)NCCN2CCC(C)CC2)cc1`, the Potency entry was “inactive”.

In the case of `O=C(CCC(=O)N1CC2CCCN2c2ccccc21)NCc1ccccc1Cl` (stereo not drawn), the Potency result is “inactive”.

In the case of `CCN1C(=O)[C@@H]2[C@@H](c3ccc(-c4ccccc4)cc3)N3CCCC[C@@]3(C(=O)OC)[C@@H]2C1=O`, the activity, negative = inhibition is -6.56% [at 2.33 µM].

On to `C=CCn1c(SCC(=O)NC)nnc1C12CC3CC(CC(C3)C1)C2`, for which the Potency entry is “inactive”.

As to `O=C(NCCCO)C(=O)Nc1c2c(nn1-c1ccccc1)CSC2`, the Potency is 10 µM (active).

Regarding `COc1ccc(C(=O)NC2CCN(C(=S)Nc3ccccc3)CC2)cc1`, the Potency entry is “inactive”.

`CCc1nnc(SCc2c(F)cccc2Cl)c2cc3sccc3n12`: the Potency entry is “inactive”.

Take `Cc1sc(NC(=O)C2=COCCO2)c(C#N)c1C`: the Potency is 11.2 µM (active).

In the case of `COc1ccc(OC)c(CCNC(=O)CCn2ccc3cc(S(=O)(=O)N4CCCC4)ccc32)c1`, the Potency result was “inactive”.

`Cc1ccccc1OCCC(=O)OCC(=O)NCCc1ccc(S(N)(=O)=O)cc1`: the activity, negative = inhibition is -2.83% [at 12.7 µM].

Turning to `COC(=O)[C@@]12CCCN1[C@H](c1ccc(-c3ccc(F)cc3)c(OC)c1)[C@H]1C(=O)N(C)C(=O)[C@H]12`, the activity, negative = inhibition is 17.2% [at 2.33 µM].

For the compound `CCCCN(C(=O)c1ccc(C)o1)c1c(N)n(CCCC)c(=O)[nH]c1=O`, the activity, negative = inhibition was 4.93% [at 0.501 µM].

Regarding `CN=C1C=C/C(=N/N=c2\ccn(O)cc2C)C=C1C`, the Potency was 7.94 µM (active).

As to `CN(C)S(=O)(=O)c1cccc(NC(=O)Cc2ccsc2)c1`, the Potency result is “inactive”.

Consider `CCCSc1ncc(Cl)c(C(=O)Nc2c(C(=O)Nc3ccccc3)oc3ccccc23)n1`, for which the Potency entry is “inactive”.
